Laboratory results reported in a collection of fitness landscapes (doi:10.1016/j.celrep.2020.107928).
Over roughly 81,000 sequences, “one-hybrid fitness for binding parS DNA” has its median near -0.17; the highest 2% begin near 0.51. Many of the other results were omitted from the sample, so the highest values are more common in it than they were.

B1: Caulobacter ParB omega fusion; a variant is named by its letters at X, in order, B8GW30 (parent)
chain: MESVVVGEPGMSEGRRGLGRGLSALLGEVDAAPAQAPGEQLGGSREAPIEILQRNPDQPRRTFREEDLEDLSNSIREKGVLQPILVRPSPDTAGEYQIVAGERAWRAAQRAGLKTVPIMVRELDDLAVLEIGIIENVQRADLNVLEEALSYKVLMEKFERTQENIAQTIGKSXSHVANXMRLLXLPDEVQSYLVSGELTAXHARAIAAAADPVALAKQIIEGGLSVRETEALARKAPNLSAGKSKGGRPPRVKDTDTQALESDLSSVLGLDVSIDHRGSTGTLTITYATLEQLDDLCNRLTRGI

Variants of: B1
Assay: one-hybrid fitness for binding parS DNA (scaled: cognate 1, non-cognate 0); higher = stronger binding
Conditions: with parS DNA site
In short: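 Values were rescaled so that cognate is 1 and non-cognate is 0. Each is a fitness, the log change in a variant's read ratio to wild type from Illumina reads of plasmids before and after selection, with three replicate libraries pooled and variants under 10 reads dropped. Selection of the Caulobacter ParB libraries, four specificity codons randomised, used E. coli USO with a HIS3 reporter, site 19 bp from the promoter, on M9-minus-histidine with 0.1 mM IPTG and 5 mM 3-AT for 48 hours at 37°C.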

Row | Variant | one-hybrid fitness for binding parS DNA
1 | RMPG | 0.775
2 | RMIP | ≤ 0.2
3 | RMPL | ≤ 0.2
4 | RMIG | 0.947
5 | RMPY | 0.322
6 | VWYT | ≤ 0.2
7 | HCQT | ≤ 0.2
8 | TAHC | ≤ 0.2
9 | RTVP | ≤ 0.2
10 | RTVN | 0.387
11 | RTKD | ≤ 0.2
12 | RTVS | 1
13 | RTKS | 0.815
14 | RTKH | 0.439
15 | PTHK | ≤ 0.2
16 | YTPL | ≤ 0.2
17 | RQDM | 0.324
18 | RQHT | 0.892
19 | RQDY | 0.421
20 | RQST | 0.916
21 | RQRT | 0.849
22 | RQSR | ≤ 0.2
23 | RQHH | 0.292

Row | Variant | one-hybrid fitness for binding parS DNA
24 | RQHD | ≤ 0.2
25 | RQRK | ≤ 0.2
26 | RQDT | 0.768
27 | RQRM | 0.349
28 | RQSM | 0.319
29 | VPNM | ≤ 0.2
30 | PYKG | ≤ 0.2
31 | NCIC | ≤ 0.2
32 | LPKF | ≤ 0.2
33 | GQSM | ≤ 0.2
34 | WYTC | ≤ 0.2
35 | RQGH | 0.249
36 | RQNE | ≤ 0.2
37 | RQYK | ≤ 0.2
38 | RQGT | 0.847
39 | RQGD | ≤ 0.2
40 | RQNQ | ≤ 0.2
41 | RQYM | 0.318
42 | RQQF | 0.28
43 | RQQR | ≤ 0.2
44 | RQQT | 0.895
45 | RQNT | 0.889
46 | RQYT | 0.847

Row | Variant | one-hybrid fitness for binding parS DNA
47 | NLLR | ≤ 0.2
48 | RPHV | ≤ 0.2
49 | WPRR | ≤ 0.2
50 | VTAC | ≤ 0.2
51 | DHDY | ≤ 0.2
52 | MGLM | ≤ 0.2
53 | DCQR | ≤ 0.2
54 | HLAT | ≤ 0.2
55 | RQLM | 0.301
56 | RQWR | ≤ 0.2
57 | RQCD | ≤ 0.2
58 | RQWT | 0.702
59 | RQWF | ≤ 0.2
60 | RQLR | ≤ 0.2
61 | RQCT | 0.846
62 | RQLT | 0.86
63 | RQCP | ≤ 0.2
64 | FMNC | ≤ 0.2
65 | QHYS | ≤ 0.2
66 | AARS | ≤ 0.2
67 | AYIV | ≤ 0.2
68 | GHTQ | ≤ 0.2
69 | WFQV | ≤ 0.2

Row | Variant | one-hybrid fitness for binding parS DNA
70 | REAG | ≤ 0.2
71 | RSAF | 0.266
72 | RPAG | ≤ 0.2
73 | RCAG | 1.02
74 | RSAG | 0.992
75 | RDAG | ≤ 0.2
76 | RPEM | ≤ 0.2
77 | VMQS | ≤ 0.2
78 | RGMY | ≤ 0.2
79 | RGMG | 0.604
80 | RGMC | 0.543
81 | RGMS | 0.672
82 | RGMM | ≤ 0.2
83 | RGMP | ≤ 0.2
84 | RGMN | ≤ 0.2
85 | RGMD | ≤ 0.2
86 | RGMQ | ≤ 0.2
87 | PVHI | ≤ 0.2
88 | HKLN | ≤ 0.2
89 | WWDG | ≤ 0.2
90 | RNHR | ≤ 0.2
91 | DEPC | ≤ 0.2
92 | RVSG | 0.999

Row | Variant | one-hybrid fitness for binding parS DNA
93 | RVDQ | ≤ 0.2
94 | RVWP | ≤ 0.2
95 | RVDK | ≤ 0.2
96 | RVDG | 0.874
97 | RVWH | ≤ 0.2
98 | RVNG | 0.992
99 | RVNM | 0.324
100 | RVSM | 0.347
101 | RVWG | 0.982
102 | RVNQ | ≤ 0.2
103 | RVSR | ≤ 0.2
104 | AQKQ | ≤ 0.2
105 | HTYC | ≤ 0.2
106 | VSWE | ≤ 0.2
107 | SPNG | ≤ 0.2
108 | LCPA | ≤ 0.2
109 | LGTD | ≤ 0.2
110 | MNAP | ≤ 0.2
111 | PHSE | ≤ 0.2
112 | DQES | ≤ 0.2
113 | NCWT | ≤ 0.2
114 | RCSE | ≤ 0.2
115 | MTTC | ≤ 0.2

Row | Variant | one-hybrid fitness for binding parS DNA
116 | RVYP | 0.213
117 | RVHQ | ≤ 0.2
118 | RVHK | ≤ 0.2
119 | RVYG | 1.02
120 | RVCR | ≤ 0.2
121 | RVCF | 0.249
122 | RVRF | 0.266
123 | RVRG | 0.955
124 | RVCG | 0.972
125 | RVRM | 0.392
126 | RVYN | 0.46
127 | RVHG | 1.03
128 | MWSG | ≤ 0.2
129 | WLTK | ≤ 0.2
130 | SYTT | ≤ 0.2
131 | YPIF | ≤ 0.2
132 | ESYW | ≤ 0.2
133 | ARYC | ≤ 0.2
134 | RVQG | 0.999
135 | RVLD | 0.245
136 | RVGK | ≤ 0.2
137 | RVQR | ≤ 0.2
138 | RVQF | 0.234

Row | Variant | one-hybrid fitness for binding parS DNA
139 | RVGR | ≤ 0.2
140 | RVGG | 1.01
141 | RVLG | 0.992
142 | RVLN | 0.423
143 | EAAT | ≤ 0.2
144 | GLPN | ≤ 0.2
145 | PHRK | ≤ 0.2
146 | FRSF | ≤ 0.2
147 | RKWM | 0.254
148 | RHWC | 0.759
149 | RKWR | ≤ 0.2
150 | RIWR | ≤ 0.2
151 | RRWH | ≤ 0.2
152 | RIWC | 0.936
153 | RHWH | ≤ 0.2
154 | RKWC | 0.887
155 | RHWD | ≤ 0.2
156 | RIWQ | ≤ 0.2
157 | RRWN | 0.323
158 | RRWC | 0.739
